Rows were chosen to be rich in hits. Some 3.3% of all compounds tested hit in one or more screens of this group.
NRP1-CendR mod: alters CendR peptide binding to human NRP-1. FAM-RPARPAR peptide binding to NRP-1, fluorescence polarization. inhibition, % at 25 µM. hit rate 0.85% among 360,000. AID 602438. O14786;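 active = inhibition or corrected inhibition above about 18%, plus a signal ratio from 0.5 to 1.5, limit read from the data, passing the limit was not always enough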
HNF4A DNA FP: change in binding of human HNF4 alpha to DNA; P41235; HNF4a-FITC DNA binding, fluorescence polarization, 1 h; activity change, % at 10 µM; hit rate 0.3% among 360,000; in the data active = activity change above about 30%, passing the limit was not always enough
Rpn11 inh: inhibitors of human proteasome Rpn11; O00487; human 26S proteasome, Ub4-pepOG fluorescence polarization; 20S core pre-blocked with epoxomicin; inhibition, % at 20 µM; hit rate 0.59% among 360,000;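 active = inhibition at 20 µM, scaled to each plate's controls, above about 33%, limit read from the data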
PHOSPHO1 inh: PHOSPHO1 (human) inhibition; Q8TCT1; recombinant PHOSPHO1, absorbance phosphatase assay; inhibition, % at 13.3 µM; hit rate 1.1% among 290,000; AID 1565; in the data active = inhibition above about 60%
TPT1 inhibitor: C. albicans TPT1 enzyme inhibition; recombinant caTPT1, FP RNA substrate dephosphorylation; inhibition, % at 5 µM; hit rate 0.81% among 300,000; AID 1962;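 active = inhibition above the mean of all tested compounds plus 3 SD, set per screening campaign, cut at about 24% in these data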;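 note: plate controls were DMSO alone for no effect and ferristatin control at 100 nM for full effect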
CTSL1 counter: counter-screen for PFM18AAP inhibitors: inhibitors of F. hepatica cathepsin L1; recombinant F. hepatica cathepsin L1, Z-Leu-Arg-MCA fluorescence; inhibition, % at 5.96 µM; hit rate 0.49% among 300,000; AID 1906;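 active = inhibition above the mean of all tested compounds plus 3 SD, set per screening campaign, cut at about 17% in these data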;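 note: 0% = plate median of test compound wells and 100% = 1 µM Z-Phe-Ala-diazomethylketone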
Rpn11 confirm: Rpn11 inhibition confirmation, single concentration. shares compounds with Rpn11 inh. purified human 26S proteasome, Ub4-pepOG fluorescence polarization; proteasome pretreated with epoxomicin. inhibition, % at 20 µM. hit rate 29% among 1,900
MMP-2 counter: MMP-2 (human) inhibition counter-screen; AID 602330; shares compounds with Rpn11 inh; hit rate 4% among 1,900; recombinant MMP-2, FRET peptide cleavage fluorescence; inhibition, % at 20 µM;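 note: human MMP-2 activated beforehand with APMA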
Thrombin inh: thrombin (bovine) inhibition counter-screen; shares compounds with Rpn11 inh; bovine thrombin cleavage of Ub4-pepOG, fluorescence polarization; inhibition, % at 20 µM; hit rate 13% among 1,900; AID 602333;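 active = mean inhibition at least 40% at 20 µM, or signal 3 deviations below plate average, so some actives read negative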;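 note: plate controls were thrombin with DMSO for no effect and buffer wells lacking thrombin for full effect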
* hit, by the source's call; . = no result shown; + = active, no number. Cut-off read from the data, not from the text of the source, unless noted: active = inhibition above about 40%; inactive = the rest.

SMILES | NRP1-CendR mod | HNF4A DNA FP | Rpn11 inh | PHOSPHO1 inh | TPT1 inhibitor | CTSL1 counter | Rpn11 confirm | MMP-2 counter | Thrombin inh
O=C(Nc1ccccc1C(=O)Nc1nnc(C(F)(F)F)s1)c1ccccc1 | 0.7 | -12.0 | 34.8* | 34.2 | 2.2 | 5.4 | 5.3 | 0.8 | -6.4
O=C(Nc1ccc(N2CCCC2)cc1)c1cccc(Cl)c1Cl | -51.0 | 5.4 | 51.6* | 27.3 | 4.1 | 7.3 | -1.0 | -43.8 | -2.6
COc1cc(/C=N/Nc2ccc([N+](=O)[O-])cc2S(=O)(=O)N2CCOCC2)cc(OC)c1OC | -31.9 | 3.0 | 43.8* | 8.6 | 1.2 | -1.3 | -4.8 | -4.4 | -16.0
COc1cccc(NC(=O)CC2C(=O)NC3CCCCC3N2C(=O)c2ccc(F)cc2)c1 (centres undefined) | -3.2 | -5.4 | -1.6 | 22.8 | 0.5 | -6.4 | . | . | .
COc1ccc(-n2nnc3c(=O)n(CC(=O)Nc4ccc5c(c4)OCCO5)cnc32)cc1OC | -7.6 | -0.9 | 43.8* | 17.6 | 3.1 | -0.8 | 17.0 | -25.2 | 6.9
CCC(C)Nc1nc2c(C)cccn2c(=O)c1C=Nc1ccc(OC)cc1 (centres undefined) | -12.4 | -0.5 | 0.0 | -26.2 | 0.1 | 0.5 | . | . | .
O=C(C1=C[C@@H](c2ccc(C(F)(F)F)cc2)C[C@@H](OCCCCO)O1)N1CCN(Cc2ccc3c(c2)OCO3)CC1 | 1.2 | -0.5 | 3.2 | 47.7 | -4.7 | 1.9 | . | . | .
CN(C(=O)COc1ccc2c(-c3ccccc3)cc(=O)oc2c1)C1CCS(=O)(=O)C1 (centres undefined) | 10.2 | 17.0 | 58.3* | 31.3 | -4.3 | 2.9 | 5.5 | -0.8 | 7.3
Cc1nn(C)cc1/C=C(/C#N)C(N)=O | -2.0 | 0.8 | -3.9 | 7.1 | -0.7 | 2.7 | . | . | .
COc1cccc(C(=O)/C=C/Nc2ccc(S(=O)(=O)Nc3cc(OC)nc(OC)n3)cc2)c1 | -12.2 | -1.9 | 8.7 | 12.0 | 0.8 | -0.4 | . | . | .
O=C(NCc1ccco1)c1cccc(N2CCCC2=O)c1 | 13.0 | 26.9 | + | -13.7 | -6.3 | -1.9 | -12.8 | -34.6 | -14.3
C#CCOCCOCCOCCNc1nc(N2CCN(C(=O)[C@H]([C@@H](C)CC)n3cc([C@@H](N)Cc4ccc(O)cc4)nn3)CC2)nc(N2CCN(C(=O)[C@H](Cc3cc4ccccc4[nH]3)n3cc([C@@H](N)CC(C)C)nn3)CC2)n1 | 5.3 | 19.8 | 63.7* | . | -0.3 | 50.7* | 9.4 | 38.2 | -8.9
CC(=O)c1cccc(OC(=O)C2=CC=CN3CCS(=O)(=O)N=C23)c1 | 6.2 | 3.0 | -2.7 | . | . | . | . | . | .
CCOC(=O)C1CCN(C(=O)CCc2nc3sc4c(c3c(=O)[nH]2)CCCC4)CC1 | -52.9 | 14.5 | 41.0* | . | 21.9 | -0.7 | 66.8* | -3.6 | 46.5*
CCOc1ccc(C(=O)CCC(=O)N2CCN(c3ncccn3)CC2)cc1 | -51.3 | 18.5 | 42.9* | . | 4.6 | -0.4 | 43.0* | 37.4 | 34.6
Cc1ccc(Cn2c(/C=C/c3ccco3)nc3ccccc32)cc1 | -71.5 | 29.1 | 59.1* | -2.4 | 20.2 | -0.1 | 37.8 | 5.2 | 13.9
COc1ccccc1Cc1c(-c2cccc(Cl)c2)nc2ccc(Br)cn12 | -71.3 | 34.6 | 61.3* | . | . | . | 50.1* | -0.2 | 35.8
Cc1cc(C)c(S(=O)(=O)N2C[C@H]3CON(C)[C@H]3C[C@H]2c2ccc(N3CCCCC3)cc2)c(C)c1 | -72.0 | 28.0 | 76.9* | . | . | . | 96.0* | -25.9 | 86.8*
COc1ccccc1NC(=O)Nc1nc(CC(=O)N2CCN(c3ccccc3OC)CC2)cs1 | 2.4 | 1.1 | 1.4 | . | -3.0 | -3.6 | . | . | .
O=C(CCCN1C(=O)/C(=C\c2cccs2)SC1=S)Nc1ccccn1 | -8.4 | 0.6 | 34.4* | -17.4 | 2.4 | 2.5 | 4.7 | -34.6 | -7.7
CCOC(=O)c1cc2c(c(CSc3nc4ccccc4c(=O)n3Cc3ccco3)c1)OCOC2 | -6.7 | -10.8 | 51.8* | -1.2 | 2.5 | -2.5 | 12.0 | 4.1 | 0.8
Cc1ccc(C)c(NNC(=O)C(=O)NNc2cc(C)ccc2C)c1 | -9.5 | 8.4 | 10.3 | 44.1 | -4.3 | 2.4 | . | . | .
Cc1c(Br)c([N+](=O)[O-])nn1C(C)C(=O)NCc1cccs1 (centres undefined) | 3.4 | -5.8 | 6.0 | 19.2 | -1.8 | 2.1 | . | . | .
COc1cccc(C(C)(O)c2nc(-c3cccc(C#N)c3)cs2)c1 (centres undefined) | 1.6 | 0.0 | 4.3 | . | . | . | . | . | .
O=S(=O)(c1ccccc1)c1nc(NC2CC2)sc1Cl | -3.7 | -1.8 | -6.6 | 12.3 | -0.9 | 5.6 | . | . | .
